# The whole screen tested about 48,000 compounds, of which about 13,000 (27%) showed an effect of 50% or more. The list shows a part of the results.
# Test system: Wolbachia pipientis
# Assay: Anti-Wolbachia Cell-Based Screen
# Format: functional
# Set-up: scale not given: in the data most compounds retested in dose-response had high values
# Settings: 5 µM
row,Compound,Percent Effect [%]
1,Cc1nn(Cc2ccccc2)c(C)c1CNC1CCc2ncnn2C1 (stereo not drawn),117.1
2,CC(C(=O)NCCCn1ccnc1)n1cc(Br)cn1 (stereo not drawn),2.347
3,COCCc1noc(CN2CCC3(CCCO3)CCC2=O)n1 (stereo not drawn),-3.143
4,CC(=O)N1CCn2c(-c3ccccc3)cnc2C12CCNCC2.O=C(O)C(F)(F)F.O=C(O)C(F)(F)F,-11.86
5,CC(C)NC(=O)[C@H]1CCS(=O)(=O)[C@@H]2CN(c3ncccn3)C[C@H]12,-3.711
6,COc1ccc(Cl)cc1-c1cc(NC(=O)CNC(=O)C2CC2)[nH]n1,-9.759
7,OC1(CNCCc2nc(Cc3ccccc3)no2)CNCCOC1 (stereo not drawn),14.79
8,O=C(O)C(F)(F)F.O=C(O)C(F)(F)F.c1cncc(C2COC3(CCN(Cc4cccs4)CC3)C2)c1 (stereo not drawn),94.58
9,N#Cc1ccc(CN2CC3(CCCCN3c3cccnc3)CC2=O)cc1.O=C(O)C(F)(F)F (stereo not drawn),-4.907
10,COCc1cccc(C(=O)N2CCCC2)c1,-4.067
11,O=C(N1CCCC1)N1C[C@H]2CCC[C@@]2(COCc2ccccn2)C1.O=C(O)C(F)(F)F,108.6
12,O=C(NCCNc1ncccn1)c1ccc(-c2ccco2)[nH]c1=O,7.88
13,CN1CCC2(CCCN(C(=O)c3cncn3C)C2)CC1.O=C(O)C(F)(F)F,-6.177
14,Cn1nnc2cc(C(=O)NS(=O)(=O)c3cccc(C#N)c3)ccc21,-4.102
15,COCC(O)CN1CCC(=O)N(Cc2ccco2)Cc2ccccc21 (stereo not drawn),86.65
16,Cc1nccn1CCCC(=O)N1CCN(c2cccnc2)CC1,-0.7063
17,CCc1ccc(OCC(O)CN2CCN(CCO)CC2)cc1.Cl.Cl (stereo not drawn),85.64
18,OCCC1CN(c2nc(-c3cccnc3)nc3c2CCNCC3)CCO1 (stereo not drawn),-11.64
19,CCOc1ccc(-n2ccc3nc(N4CCCC4)ncc3c2=O)cc1,-8.321
20,CN(C)c1cccc(C(=O)NCC(O)c2cccs2)c1 (stereo not drawn),-6.039
21,COCCCN(C)c1ncccc1I,0.1394
22,COCCNC(=O)CCc1c(C)nn(-c2nc(C)c(C)c(=O)[nH]2)c1C,-2.178

row,Compound,Percent Effect [%]
1,CC(C)(C)OC(=O)Cn1cccc(S(=O)(=O)N2CCCCCC2)c1=O,-1.938
2,Cc1nccc(N(C)Cc2ncc(-c3ccccc3C(=O)O)s2)n1,127.4
3,CCN1CCN(c2nc(O)cc(Cc3ccccc3F)n2)CC1,169.1
4,O=C(CNC1(CCO)CCOCC1)Nc1ccc(F)cc1F,0.1585
5,COc1c(CNC2CCOc3ccccc32)c(C(C)C)nn1C (stereo not drawn),-0.8821
6,CCC(NCc1ncc[nH]1)c1nc(C(F)(F)F)cs1 (stereo not drawn),-16.74
7,Cc1n[nH]c(C)c1NC(=O)CN1CCCC(CNC(=O)C(C)(C)C)C1 (stereo not drawn),3.245
8,CN(C)C(=O)CN1CCO[C@H]2CN(Cc3ccoc3)C[C@H]21,95.5
9,COc1ccccc1S(=O)(=O)N1CCC2(CC1)[C@H](O)C[C@@H]2O,-0.7897
10,CN1CCN(C(=O)c2n[nH]c3c2CCN(Cc2nccs2)C3)CC1,-5.603
11,c1cc(CN2CCc3nc(N4CCOCC4)nc(NC4CC4)c3C2)co1,2.456
12,O=c1cc(N2CCCCC2)cnn1C[C@H](O)CO,78.69
13,O=C(Nc1cccc(-c2cscn2)c1)N1CCC2(CC1)CC(O)CO2 (stereo not drawn),-8.053
14,O=C(c1cnc(C2CC2)s1)N1CCCC(n2cccn2)C1 (stereo not drawn),6.794
15,Cn1ccc2c(cnc3nc(-c4ccncc4)nn32)c1=O,109.5
16,Cc1ccccc1C(CC(=O)N1CCc2sccc2C1)NC(N)=O (stereo not drawn),98.58
17,CC(CNC(=O)c1ccc(=O)[nH]n1)N1CCc2ccccc21 (stereo not drawn),114.6
18,CN(C)c1ncccc1C(=O)N1CCCC1Cn1cccn1 (stereo not drawn),111.6
19,COc1ccc(CN2CCC3(CC2)NC(=O)CC3c2ccncc2)cc1.O=C(O)C(F)(F)F.O=C(O)C(F)(F)F (stereo not drawn),4.952
20,O=C(c1cnc(NCCC2CCCO2)c(Cl)c1)N1CCOCC1 (stereo not drawn),-6.598
21,Cc1c(Br)cccc1NC(=O)N(C)CCO,-1.587
22,Cc1cc(CNC(=O)N2CCN(c3ccccc3)CC2)no1,0.5807

row,Compound,Percent Effect [%]
1,COc1cc2c(nn1)CCN(Cc1nc(Cc3ccccc3)no1)C2,-1.36
2,Cc1nc(CO[C@H]2CN(C(=O)c3cnoc3C)[C@@H]3COC[C@H]23)cs1.O=C(O)C(F)(F)F,-46.26
3,O=C(c1ccncc1)N1CCc2[nH]nc(Nc3ccccc3)c2C1,110.2
4,CC(=O)N1CCC2(CC1)c1ncc(-c3ccc(F)cc3)n1CCN2C,95.01
5,COCCCNC(=O)CN1CCCC1c1c(C)nn(C)c1Cl (stereo not drawn),-2.309
6,CC(C)Cc1noc(COc2ccc(N(C)C(N)=O)cc2)n1,-17.39
7,COCCN1C[C@H]2CN(Cc3cccc(OC)c3)CCN2C1=O,-3.935
8,Cc1c(CNC(=O)C2CCCN2C(=O)C2CC2)oc2ccccc12 (stereo not drawn),-1.359
9,COCCNc1c(-c2ccc(C)cc2)c(=O)c1=O,115.7
10,O=C(O)C(F)(F)F.O=C(O)C(F)(F)F.c1cc(CN2CCC3(CC2)CC(N2CCCC2)CO3)co1 (stereo not drawn),-12.83
11,CC(CO)NC(=O)Nc1ccc(Cl)cc1OCC(F)(F)F (stereo not drawn),-4.812
12,CNC(=O)CCCNCc1c(C)nn(C)c1N(C)C,-1.91
13,c1cnc2c(-c3nccn3C[C@@H]3CCCN4CCCC[C@H]34)cccc2c1,5.22
14,CN(Cc1cc(F)ccc1C#N)CC(C)(CO)CO,8.99
15,CN(C)c1ncc(CNS(=O)(=O)c2cc(F)ccc2Cl)n1C,-4.152
16,c1ncn(CC2CN(Cc3csc(C4CCCC4)n3)CCO2)n1 (stereo not drawn),-2.779
17,Cc1cc(C)c2cc(CNC(C)C)c3nn(C)c(=O)n3c2c1,117
18,Cc1nc(CN2CCN(Cc3ccoc3)Cc3cccnc32)cs1.O=C(O)C(F)(F)F.O=C(O)C(F)(F)F.O=C(O)C(F)(F)F,3.214
19,CCCc1cc(C(=O)N(C)Cc2cnc3ccccc3n2)n(C)n1,-19.21
20,O=C(CCOc1ccc(Br)cc1)N1CCN(c2cnccn2)CC1,108.9
21,CS(=O)(=O)c1cccc(S(=O)(=O)NC(=O)CC2CCCCC2)c1,-9.509
22,Cc1nc(CN2C[C@@H]3CN(C(=O)NC(C)C)C[C@@H]3C2=O)cs1.O=C(O)C(F)(F)F,4.242

row,Compound,Percent Effect [%]
1,COCCOc1ncccc1NCc1nc2ccccc2n1C,92.25
2,COC(=O)C(NC(=O)Nc1ccc(C(C)=O)cc1)C(C)C (stereo not drawn),123.5
3,CS(=O)(=O)N1CCC2(CC1)COC(COc1cccnc1)C2.O=C(O)C(F)(F)F (stereo not drawn),-9.864
4,Cc1cnccc1N1CCN(c2nccc(CCC(F)(F)F)n2)CC1,13.49
5,CS(=O)(=O)CCCNC(=O)Nc1sc2ccccc2c1Cl,-10.11
6,O=C(C1CC1)N1CCN(C(=O)CSc2ccccn2)[C@H]2CS(=O)(=O)C[C@H]21,-23.43
7,O=C1CC2(CCN(Cc3ccc4cccc(O)c4n3)CC2)CN1,-6.934
8,CC(C)(CNC(=O)CCOc1cccc(F)c1)C(N)=O,-11.69
9,COc1ccc(NC(=O)N2CCC3(CC2)NC(=O)CC3C(=O)O)c(C)c1 (stereo not drawn),2.707
10,COC(=O)Nc1ccc(CNc2cncc(-n3cccn3)n2)cc1,97.69
11,CSCC(CCO)NC(=O)Nc1cc(C)ccc1C (stereo not drawn),-5.082
12,Cl.Cn1nc(C2CCN(C(=O)CN3CCCCC3)CC2)c2cccnc21,113.3
13,Cc1ccc(CC(=O)N2C[C@@H](CN(C)C)[C@@H](CO)C2)cc1C,-3.019
14,CCCc1cc(C(=O)NC2CCCCNC2=O)[nH]n1 (stereo not drawn),-7.069
15,CC(O)Cc1cn(CC2CCN(c3nccc4occc34)CC2)nn1 (stereo not drawn),2.668
16,COCCCS(=O)(=O)N1CCN(c2cccc(O)c2)CC1,-6.016
17,CCCOCC(=O)Nc1ncc(I)cc1C,-6.497
18,COCC(=O)N1CCN(C)C(=O)C(Cc2ccccc2-c2cccs2)C1 (stereo not drawn),162.7
19,O=C(c1cccc2ncccc12)N1CCCN(c2cccnn2)CC1,-3.765
20,Cc1cccc(CC(=O)N2CCCCC2CN)c1.Cl (stereo not drawn),-0.4794
21,CN1CCCCC1CCC(=O)NCCSc1cnn[nH]1 (stereo not drawn),-30.14
22,CCCc1cc(C(=O)Nc2nc(SC)ns2)[nH]n1,-43.27

row,Compound,Percent Effect [%]
1,CCCc1cc(C(=O)N2CCC3(CCCN(CCOC)C3=O)C2)cs1 (stereo not drawn),13.33
2,NC(=O)C(NC1CCN(CC2CCCCC2)CC1)c1ccc(F)cc1 (stereo not drawn),3.018
3,CCc1nc(C2CCCN2C(=O)c2c[nH]c(C)n2)no1 (stereo not drawn),-5.998
4,Cc1[nH]ncc1CCCNC(=O)Nc1ccccc1,-6.052
5,Cc1noc(-c2cnc(NC3CC3)nc2-c2ccco2)c1C,112.5
6,Cc1c(CN2CCCC2(C)C(=O)NC2CCCC2)cnn1C (stereo not drawn),156.7
7,CC1(Cc2cccnc2)NCCc2[nH]cnc21 (stereo not drawn),0.4171
8,CN(c1ccc(C(C)(C)C)cc1)S(=O)(=O)c1cc(C(=O)O)cs1,-4.452
9,C=C/C=c1\c(=C/C)oc2c(NCc3ccccc3)nc(C)nc12,116.4
10,COc1cccc(CN(Cc2ncc[nH]2)Cc2ccco2)c1.O=C(O)CC(O)(CC(=O)O)C(=O)O,114.4
11,CC(C)NC(=O)C1CCc2nnc(C(C)(C)C)n21 (stereo not drawn),100.1
12,Cc1nc(C)c(C(=O)N2CCCC2c2nnc3n2CCCCC3)s1 (stereo not drawn),13.74
13,CS(=O)(=O)N1C[C@@H](F)[C@@H](OCc2nc3ccccc3o2)C1,18.73
14,CC(C)NC(=O)N1CCCCCC1C1CCN(c2ncccn2)CC1 (stereo not drawn),-15.72
15,CC(=O)c1cc(CN2C[C@@H](NS(=O)(=O)N(C)C)[C@H](C(C)C)C2)cs1,-2.035
16,CN(c1ncnc2ccccc12)C1CCCN(c2cccnn2)C1 (stereo not drawn),80.98
17,CC(C)n1cc(CN2CCCN(C(=O)c3ccco3)CC2)cn1,13.14
18,Cc1cn2c(n1)CCC(NS(=O)(=O)c1sc(C)nc1C)C2 (stereo not drawn),-17.67
19,Cc1cc(C(=O)N2CCCC(C)C2)ccc1NCc1nc(C(C)C)no1 (stereo not drawn),111.7
20,Cc1cccc(CN2C(=O)CO[C@@H]3CN(CCO)C[C@H]32)c1.O=C(O)C(F)(F)F,23.75

# — ChEMBL document CHEMBL3988442, “University of Dundee, Small-Polar-MMV Screening Library” (2021)
